Values joined by “and” are separate entries in the source; they are usually repeats but may differ in a detail not shown here. Equal entries are not always repeated. Records with an inconclusive call do not appear. Entries that show only a call come without a potency. Active and inactive are the calls of the source. Unless noted, no rule for the calls is given here.

Chain of Nuclear receptor subfamily 1 group I member 2 (Rattus norvegicus) (Q9R1A7 whole entry, looked up): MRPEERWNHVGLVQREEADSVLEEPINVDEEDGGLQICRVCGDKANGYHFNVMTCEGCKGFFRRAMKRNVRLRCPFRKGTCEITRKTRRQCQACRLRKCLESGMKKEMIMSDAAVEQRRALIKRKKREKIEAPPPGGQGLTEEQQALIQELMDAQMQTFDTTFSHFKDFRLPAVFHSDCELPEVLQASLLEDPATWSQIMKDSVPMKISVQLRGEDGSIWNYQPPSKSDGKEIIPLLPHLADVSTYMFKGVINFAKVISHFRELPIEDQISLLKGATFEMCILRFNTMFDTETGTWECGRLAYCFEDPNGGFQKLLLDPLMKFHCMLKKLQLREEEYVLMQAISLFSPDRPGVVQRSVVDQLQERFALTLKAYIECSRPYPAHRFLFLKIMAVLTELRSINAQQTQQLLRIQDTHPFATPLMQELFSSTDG

System in the first experiment: not listed separately
As to the kind of experiment: qHTS assay to identify inhibitors of the type 1 interferon - major histocompatibility complex class I in skeletal muscle: Counter screen cell viability and HiBit confirmation (AID 1347412; active = well fitted inhibition curve with a large enough effect; also: nearly all actives have a fitted effect of over 60% in size; also: potency is read from the fitted curve at half-maximal effect). Particulars: iHSKM muscle cells + IFN-b, HiBiT or CellTiter-Glo, 24 h; Potency: HiBiT; Viability, at 45.9 µM (top of the series). An outline of the steps: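 Human myoblast knock-in line, 4.0 ng/ml IFN-beta stimulation, 24 h compound treatment. Endpoints: HiBiT lytic luminescence (HLA-B level) and CellTiter Glo (ATP). Dosing 12 concentrations, 3-fold steps, 46 uM highest final.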
(In general: qHTS replaces the single test concentration by a dilution series.)
Consider `C[C@@H]1O[C@@H](O[C@H]2C[C@@H](O)[C@]3(CO)[C@@H]4C(CC[C@]3(O)C2)[C@@]2(O)CC[C@H]([C@@H]3COC(=O)C3)[C@@]2(C)C[C@H]4O)[C@H](O)[C@H](O)[C@H]1O` (stereo partly drawn), for which the Potency was 0.557 µM (active).
Same read-out and setting: for `CC(C)(C)c1cc(C=C(C#N)C#N)cc(C(C)(C)C)c1O` the value was “inactive”; for `CNc1ccc2oc(C[C@H]3O[C@@]4(CC[C@H]3C)O[C@H]([C@H](C)C(=O)c3ccc[nH]3)[C@H](C)C[C@H]4C)nc2c1C(=O)O`, 2.49 µM (active); for `C/C(=C\c1csc(C)n1)[C@@H]1C[C@@H]2O[C@]2(C)CCC[C@H](C)[C@H](O)[C@@H](C)C(=O)C(C)(C)[C@@H](O)CC(=O)O1`, “inactive”.
Take `c1ccc2c(c1)[I+]c1ccccc1-2`: the Potency is 7.01 µM (active).
As for `Cc1c2ccncc2c(C)c2c1[nH]c1ccccc12`, the Potency was 15.7 µM (active).
`CC1(C(=O)O)C2CCC(O2)C1(C)C(=O)O` (stereo not drawn): the Potency entry is “inactive”.

A further experiment concerns the target Nuclear receptor subfamily 1 group I member 2 (Rattus norvegicus) (UniProt Q9R1A7). As to the kind of experiment: qHTS assay for small molecule activators of the rat pregnane X receptor (rPXR) signaling pathway (AID 651751). The settings on record: rPXR reporter cells, luciferase (One-Glo), 24 h.
As to `O=C1C=CC(=O)C=C1`, the max response is 0.171% (inactive).
Still for that read-out and setting: for `CC(C)(C)c1cc(O)ccc1O` the value was 3.84% (inactive) and -2.04% (inactive) and 0.779% (inactive); for `O=C(O)c1cc[c]([Hg][Cl])cc1`, -6.42% (inactive); for `COc1ccc2c(c1OC)C(=O)OC2C1c2cc3c(cc2CCN1C)OCO3` (stereo not drawn), 3.69% (inactive).
Same read-out and setting: for `NNC(N)=O` the value was 4.4% (inactive).

System in another experiment: not listed separately
As to the kind of experiment: qHTS assay for small molecule activators of the human pregnane X receptor (PXR) signaling pathway (AID 720659). Particulars: DPX-2 HepG2 CYP3A4-luciferase, 24 h; series mostly up to 92.3 µM.
On to `C[C@H]1CC[C@@H]2[C@@H](C)[C@H]3[C@H](C[C@H]4[C@@H]5CC=C6CC(O[C@@H]7O[C@H](CO)[C@H](O)[C@H](O[C@@H]8O[C@H](CO)[C@@H](O)[C@H](O)[C@H]8O)[C@H]7O[C@H]7O[C@@H](C)[C@H](O)[C@@H](O)[C@H]7O)CC[C@]6(C)[C@H]5CC[C@]34C)N2C1` (stereo partly drawn), for which the compound was classed as inactive.
As to `CC[C@H](C)[C@H]1O[C@]2(C=C[C@@H]1C)C[C@@H]1C[C@@H](C/C=C(\C)[C@@H](O[C@H]3C[C@H](OC)[C@@H](O[C@H]4C[C@H](OC)[C@@H](O)[C@H](C)O4)[C@H](C)O3)[C@@H](C)/C=C/C=C3\CO[C@@H]4[C@H](O)C(C)=C[C@@H](C(=O)O1)[C@]34O)O2`, the outcome was inactive.
As to `O=C1C=CC(=O)C=C1`, the compound was called inactive.
Consider `O=C(O)c1cc[c]([Hg][Cl])cc1`, for which the call was inactive.
With `O=[N+]([O-])C(Br)(CO)CO`, the result was inactive.
The same measure, in the same setting: for `NNC(N)=O` the value was “inactive”.

The record behind these values is PubChem BioAssay (NCATS).
